{"source": "PubChem BioAssay", "key": {"[1]": {"assay": "blockers of polyQ-driven CASP3 activation – cell-based (AID 1583)", "settings": "polyglutamine-induced caspase-3 activation, cell assay; stronger effect = higher value;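 tested at 10 µM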"}, "[2]": {"assay": "yeast 75Q aggregation reduction – 75Q-TubU reporter (AID 1593)", "settings": "Yeast 75Q polyglutamine aggregation reporter"}, "[3]": {"assay": "restoration of touch response, mutant HTT neurons – whole organism, C. elegans mechanosensory neurons, N-terminal huntingtin (AID 1599)", "settings": "C. elegans polyQ-huntingtin mechanosensory neurons, stronger effect = higher value"}, "[4]": {"assay": "blockers of cytochrome c efflux from mitochondria – biochemical, purified mitochondria (AID 1603);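 as to all read-outs here: mouse liver mitochondria challenged with calcium chloride; signal normalized to the plate average as 100%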", "settings": "stronger effect = lower value"}, "[5]": {"assay": "polyglutamine aggregate formation blockers (AID 1604)", "settings": "polyglutamine-induced protein aggregation inhibition assay; stronger effect = higher value; tested at 2.5 µM"}, "[6]": {"assay": "glutamate transport activators, MN-1 cells, MN-1 cell line (AID 1612);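 as to all read-outs here: tested at 1 µM final; 0% = mean of DMSO vehicle wells on each plate; positive means more glutamate uptake than control and negative means less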", "settings": "MN-1 motor neuron cells, stronger effect = higher value"}, "[7]": {"assay": "GFP-Q80 aggregate reduction, neuronal-like cells, cell-based, NGF-treated PC12, GFPQ80 (AID 1614);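 as to all read-outs here: lower means fewer inclusions and 0 means no inclusions at all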", "settings": "PC12 NGF-treated GFP-polyQ80 inclusion reduction"}, "[8]": {"assay": "75Q-TubH aggregate inhibition, S. cerevisiae, yeast (AID 1616)", "settings": "S. cerevisiae 75Q-TubH polyglutamine aggregation suppression; stronger effect = higher value"}, "[9]": {"assay": "P. berghei load reduction in hepatocytes – cell-based, HepG2, luciferase luminescence, HepG2 viability, primary screen (AID 624349; in the data active = parasite load remaining mostly below about 12%, no sharp cut-off; inactive = mostly above about 10%;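 as to all read-outs here: 100% = mean of DMSO negative control wells on the same plate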)", "settings": "P. berghei liver stage in HepG2, luciferase luminescence, concentration not given here; parasite load remaining: stronger effect = lower value; viability: measured here: HepG2 viability without parasites"}, "[10]": {"molecular_target": "6-phosphogluconate dehydrogenase, decarboxylating (Homo sapiens) (UniProt P52209)", "sequence (P52209 whole entry, looked up)": "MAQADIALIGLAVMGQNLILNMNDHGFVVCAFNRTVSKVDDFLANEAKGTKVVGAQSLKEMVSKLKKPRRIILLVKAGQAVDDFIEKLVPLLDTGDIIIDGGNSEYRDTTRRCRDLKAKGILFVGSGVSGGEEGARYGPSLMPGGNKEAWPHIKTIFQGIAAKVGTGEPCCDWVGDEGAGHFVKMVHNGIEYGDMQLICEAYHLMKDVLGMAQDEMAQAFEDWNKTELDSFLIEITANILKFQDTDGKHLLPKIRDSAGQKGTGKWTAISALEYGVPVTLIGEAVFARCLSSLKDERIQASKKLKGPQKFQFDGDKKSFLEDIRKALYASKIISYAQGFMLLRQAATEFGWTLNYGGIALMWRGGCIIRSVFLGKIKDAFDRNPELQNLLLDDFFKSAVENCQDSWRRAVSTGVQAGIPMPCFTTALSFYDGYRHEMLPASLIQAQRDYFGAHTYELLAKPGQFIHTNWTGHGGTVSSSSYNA", "assay": "inhibition of human phosphogluconate dehydrogenase – biochemical, recombinant enzyme, NADPH absorbance, primary screen (AID 1159550;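 active = at least 20% inhibition of 6-phosphogluconate dehydrogenase activity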)", "settings": "recombinant 6PGD, NADPH absorbance 341 nm; at 10 µM; stronger effect = higher value"}, "[11]": {"assay": "EMT-state selective cytotoxicity in co-culture – imaging, PC-3E GFP, TEM4-18 mCherry, primary screen (AID 1345086;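 active = compounds killing one labelled cell type while sparing the other, by normalised counts and ratio limits, not self-fluorescent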;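 as to all read-outs here: cells exposed to compound for 72 h before imaging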;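 as to red/green cell ratio (normalised): normalised mesenchymal count divided by normalised epithelial count so high means epithelial killing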)", "settings": "PC-3E GFP / TEM4-18 mCherry co-culture, imaging cell counts, at 1 µM; for red/green cell ratio (normalised): actives lie on both sides, counts scaled to control wells, 1 = unselective"}, "[12]": {"assay": "viability loss with induced miR-34 in A549 – imaging, A549 dox-inducible miR-34, nuclei and caspase counts, primary screen (AID 1347080)", "settings": "A549 miR-34 inducible, Hoechst nuclei count, 48 h"}, "[13]": {"molecular_target": "NAD(+) hydrolase SARM1 (Homo sapiens) (UniProt Q6SZW1)", "sequence (Q6SZW1 whole entry, looked up)": "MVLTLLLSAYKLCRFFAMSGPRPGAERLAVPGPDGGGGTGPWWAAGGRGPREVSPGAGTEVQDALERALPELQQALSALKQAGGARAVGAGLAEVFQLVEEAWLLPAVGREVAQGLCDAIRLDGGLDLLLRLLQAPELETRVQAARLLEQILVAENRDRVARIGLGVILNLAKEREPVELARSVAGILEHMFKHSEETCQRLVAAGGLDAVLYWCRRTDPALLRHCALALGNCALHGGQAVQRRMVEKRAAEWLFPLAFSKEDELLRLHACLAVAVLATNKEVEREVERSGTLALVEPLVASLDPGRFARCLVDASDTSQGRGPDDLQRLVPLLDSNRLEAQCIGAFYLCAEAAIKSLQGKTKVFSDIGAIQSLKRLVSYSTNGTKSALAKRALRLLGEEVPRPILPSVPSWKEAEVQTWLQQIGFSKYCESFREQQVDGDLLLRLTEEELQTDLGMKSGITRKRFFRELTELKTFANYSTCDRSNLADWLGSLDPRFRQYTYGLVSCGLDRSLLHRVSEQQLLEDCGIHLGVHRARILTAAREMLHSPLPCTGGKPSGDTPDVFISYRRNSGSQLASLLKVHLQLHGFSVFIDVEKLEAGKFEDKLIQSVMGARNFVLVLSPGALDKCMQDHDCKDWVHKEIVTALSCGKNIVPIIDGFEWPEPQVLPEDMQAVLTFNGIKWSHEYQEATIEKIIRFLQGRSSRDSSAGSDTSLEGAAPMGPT", "assay": "blocking NAD cleavage by SARM1 SAM-TIR – cell lysate, NAD-Glo luminescence (AID 1508614;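 active = compound whose remaining NAD level is above about 45 nM, limit read from the data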)", "settings": "SAM-TIR HEK293T lysate NADase, at 1 µM, stronger effect = higher value"}, "[14]": {"molecular_target": "Mitogen-activated protein kinase 7 (Homo sapiens) (UniProt Q13164)", "sequence (Q13164 whole entry, looked up, the tested form may be a part)": "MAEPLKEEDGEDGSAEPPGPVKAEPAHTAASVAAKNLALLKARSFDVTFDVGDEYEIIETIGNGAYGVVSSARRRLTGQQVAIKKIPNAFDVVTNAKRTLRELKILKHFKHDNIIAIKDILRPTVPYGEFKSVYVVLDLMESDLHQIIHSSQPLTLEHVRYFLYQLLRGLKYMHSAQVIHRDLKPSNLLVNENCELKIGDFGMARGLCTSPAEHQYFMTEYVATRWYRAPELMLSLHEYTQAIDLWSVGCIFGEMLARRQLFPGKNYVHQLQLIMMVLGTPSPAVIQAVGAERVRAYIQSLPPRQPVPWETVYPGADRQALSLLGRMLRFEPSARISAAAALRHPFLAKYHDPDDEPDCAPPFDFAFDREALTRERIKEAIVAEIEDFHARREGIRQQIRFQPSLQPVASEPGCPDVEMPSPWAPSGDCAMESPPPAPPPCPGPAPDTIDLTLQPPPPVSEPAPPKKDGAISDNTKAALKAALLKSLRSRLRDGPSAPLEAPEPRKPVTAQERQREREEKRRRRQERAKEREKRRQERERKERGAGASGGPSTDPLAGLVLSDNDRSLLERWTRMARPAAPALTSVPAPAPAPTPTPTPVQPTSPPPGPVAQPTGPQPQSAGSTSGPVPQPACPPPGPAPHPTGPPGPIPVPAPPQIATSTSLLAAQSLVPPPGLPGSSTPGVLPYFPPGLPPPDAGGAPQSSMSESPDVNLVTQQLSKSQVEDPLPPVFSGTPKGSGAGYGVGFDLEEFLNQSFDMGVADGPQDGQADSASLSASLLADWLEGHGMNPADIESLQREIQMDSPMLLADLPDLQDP", "assay": "Gal4-ERK5 driven luciferase induction – cell-based, HTS, primary screen (AID 1508626;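 active = luciferase signal above three times the same-plate solvent-only control wells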;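 also: luciferase driven by Gal4-ERK5 fusion binding five Gal4 sites before minimal TATA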)", "settings": "HeLa Gal4-ERK5 transactivation, 18 h, at 5 µM, stronger effect = higher value"}, "[15]": {"assay": "compounds altering circadian rhythm period length – cell-based, LOPAC library, luminescence reporter (AID 2774; call rule not given here)", "settings": "circadian reporter cells, at 7 µM, actives lie on both sides"}, "[16]": {"test_system": "Hepatitis C virus NS3 helicase", "assay": "blockers of NS3h binding to ssDNA – biochemical, fluorescence polarization, LOPAC1280 library, primary screen (AID 687035; in the data active = inhibition above about 37%)", "settings": "Purified HCV NS3 helicase, Cy5-dT15 ssDNA binding fluorescence polarization; stronger effect = higher value; concentration not given here"}, "[17]": {"assay": "blockers of cellular phospholipid synthesis – cell-based, LOPAC library, screen 4, primary screen (AID 1347384; call rule not given here)", "settings": "animal cells, phospholipid biosynthesis inhibition screen; at 10 µM"}, "[18]": {"assay": "galactose survival enhancers in mitochondrial complex I cybrids – cell-based, galactose medium, ATP luminescence, primary screen (AID 1645843;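 active = z-score of at least 1.8 in each of two replicates, scored against plate mean and spread of sample wells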;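 also: positive z means more ATP and so rescue of galactose-driven cybrid death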)", "settings": "complex I mutant cybrid cells, 72 h, stronger effect = higher value"}, "[19]": {"assay": "MELAS cybrid and Rieske KO viability enhancers – cell-based, MELAS cybrids, Rieske KO mouse fibroblasts, CellTiter-Glo, primary screen (AID 1508586;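 active = mean z-score across replicates of 1.96 or higher in either the MELAS or the Rieske mutant cell line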;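 also: z relative to plate mean and SD of compound and empty wells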)", "settings": "low glucose"}, "[20]": {"settings": "measured here: epithelial PC-3E GFP cell survival"}, "[21]": {"settings": "measured here: mesenchymal TEM4-18 mCherry cell survival"}, "[22]": {"settings": "stronger effect = lower value, cell number ratio, induced over uninduced"}, "[23]": {"settings": "measured here: relative caspase fold change +Dox/-Dox"}, "[24]": {"settings": "measured here: total cells with miR-34 induction, stronger effect = lower value"}, "[25]": {"settings": "measured here: total cells without miR-34 induction"}, "[26]": {"settings": "MELAS cybrid survival, CellTiter-Glo 48 h, stronger effect = higher value"}, "[27]": {"settings": "Rieske KO mouse fibroblast survival, CellTiter-Glo 72 h"}}, "note": "Values joined by “and” are separate entries in the source; they are usually repeats but may differ in a detail not shown here. Equal values may be shown once. For some assays here: Results with a measured potency or affinity are listed apart. Active and inactive are the calls of the source.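 The calls were made as follows, unless noted: active = compounds whose cell count with miR-34 switched on is under 0.7 times the count with it off; inactive = the rest.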"}
{"smiles": "CC1=C(/C=C/C(C)=C/C=C/C(C)=C/C=C/C=C(C)/C=C/C=C(C)/C=C/C2=C(C)CCCC2(C)C)C(C)(C)CCC1", "values": [{"measurement": "inhibition", "setting": "[1]", "result": -13.5, "unit": "%"}, {"measurement": "score", "setting": "[2]", "result": 1.3}, {"measurement": "rescue above control", "setting": "[3]", "result": -6.44}, {"measurement": "cytochrome c release ratio", "setting": "[4]", "result": 0.86}, {"measurement": "inhibition of aggregation", "setting": "[5]", "result": 42.6, "unit": "%"}, {"measurement": "glutamate uptake change", "setting": "[6]", "result": -16.2, "unit": "%"}, {"measurement": "inclusion score", "setting": "[7]", "result": 2.5}, {"measurement": "aggregation suppression score", "setting": "[8]", "result": 0.881}, {"measurement": "parasite load remaining", "setting": "[9]", "result": "58% (inactive)"}, {"measurement": "viability", "setting": "[9]", "result": 103, "unit": "%"}, {"measurement": "inhibition", "setting": "[10]", "result": "2.51% (inactive)"}, {"measurement": "red/green cell ratio (normalised)", "setting": "[11]", "result": "0.84 (inactive)"}, {"measurement": "normalised cell number", "setting": "[11]; [20]", "result": 1.16}, {"measurement": "normalised cell number", "setting": "[11]; [21]", "result": 0.98}, {"measurement": "fold change", "setting": "[12]; [22]", "result": "0.908 (inactive)"}, {"measurement": "fold change", "setting": "[12]; [23]", "result": 1.03}, {"measurement": "cell count", "setting": "[12]; [24]", "result": 11100}, {"measurement": "cell count", "setting": "[12]; [25]", "result": 12200}, {"measurement": "remaining NAD", "setting": "[13]", "result": "10 nM (inactive)"}, {"measurement": "luciferase signal", "setting": "[14]", "result": "36 AU (inactive)"}]}
{"smiles": "O=C(O)/C=C/c1ccc(O)c(O)c1", "values": [{"measurement": "period change", "setting": "[15]", "result": "0.055 h (inactive)"}, {"measurement": "inhibition", "setting": "[16]", "result": "0% (inactive)"}, {"measurement": "inhibition", "setting": "[10]", "result": "7.04% (inactive)"}, {"measurement": "red/green cell ratio (normalised)", "setting": "[11]", "result": "1.06 (inactive)"}, {"measurement": "normalised cell number", "setting": "[11]; [20]", "result": 1}, {"measurement": "normalised cell number", "setting": "[11]; [21]", "result": 1.06}, {"measurement": "fold change", "setting": "[12]; [22]", "result": "0.967 (inactive) and 0.99 (inactive)"}, {"measurement": "fold change", "setting": "[12]; [23]", "result": "2.48 and 1.11"}, {"measurement": "cell count", "setting": "[12]; [24]", "result": "10100 and 5830"}, {"measurement": "cell count", "setting": "[12]; [25]", "result": "10400 and 5890"}, {"measurement": "outcome", "setting": "[17]", "result": "inactive"}, {"measurement": "luciferase signal", "setting": "[14]", "result": "32 AU (inactive)"}, {"measurement": "z-score", "setting": "[18]", "result": "-0.81 (inactive)"}]}
{"smiles": "C[N+](C)(C)CCO", "values": [{"measurement": "inhibition", "setting": "[1]", "result": 2.29, "unit": "%"}, {"measurement": "score", "setting": "[2]", "result": 1.21}, {"measurement": "rescue above control", "setting": "[3]", "result": 0.45}, {"measurement": "cytochrome c release ratio", "setting": "[4]", "result": 1.11}, {"measurement": "inhibition of aggregation", "setting": "[5]", "result": 51.5, "unit": "%"}, {"measurement": "glutamate uptake change", "setting": "[6]", "result": 11.9, "unit": "%"}, {"measurement": "inclusion score", "setting": "[7]", "result": 2}, {"measurement": "aggregation suppression score", "setting": "[8]", "result": 1.39}, {"measurement": "period change", "setting": "[15]", "result": "-0.015 h (inactive)"}, {"measurement": "parasite load remaining", "setting": "[9]", "result": "151% (inactive) and 49.7% (inactive)"}, {"measurement": "viability", "setting": "[9]", "result": "89.2% and 117%"}, {"measurement": "inhibition", "setting": "[16]", "result": "-3% (inactive)"}, {"measurement": "inhibition", "setting": "[10]", "result": "2.82% (inactive)"}, {"measurement": "red/green cell ratio (normalised)", "setting": "[11]", "result": "1.11 (inactive)"}, {"measurement": "normalised cell number", "setting": "[11]; [20]", "result": 1.16}, {"measurement": "normalised cell number", "setting": "[11]; [21]", "result": 1.3}, {"measurement": "fold change", "setting": "[12]; [22]", "result": "1.01 (inactive) and 0.882 (inactive) and 0.829 (inactive)"}, {"measurement": "fold change", "setting": "[12]; [23]", "result": "2.28 and 1.39 and 4.39"}, {"measurement": "cell count", "setting": "[12]; [24]", "result": "9630 and 8510 and 11000"}, {"measurement": "cell count", "setting": "[12]; [25]", "result": "9520 and 9640 and 13300"}, {"measurement": "outcome", "setting": "[17]", "result": "inactive"}, {"measurement": "z-score", "setting": "[19]; [26]", "result": "-0.228 (inactive)"}, {"measurement": "z-score", "setting": "[19]; [27]", "result": -0.171}, {"measurement": "remaining NAD", "setting": "[13]", "result": "10 nM (inactive)"}, {"measurement": "luciferase signal", "setting": "[14]", "result": "200 AU (inactive)"}, {"measurement": "z-score", "setting": "[18]", "result": "0.51 (inactive)"}]}
{"smiles": "COc1ccc(-c2coc3cc(O)cc(O)c3c2=O)cc1", "values": [{"measurement": "inhibition", "setting": "[1]", "result": -2.46, "unit": "%"}, {"measurement": "score", "setting": "[2]", "result": 1.27}, {"measurement": "rescue above control", "setting": "[3]", "result": 4}, {"measurement": "cytochrome c release ratio", "setting": "[4]", "result": 2.73}, {"measurement": "inhibition of aggregation", "setting": "[5]", "result": 22.4, "unit": "%"}, {"measurement": "glutamate uptake change", "setting": "[6]", "result": 10.2, "unit": "%"}, {"measurement": "aggregation suppression score", "setting": "[8]", "result": 1.01}, {"measurement": "inhibition", "setting": "[10]", "result": "17.9% (inactive)"}, {"measurement": "red/green cell ratio (normalised)", "setting": "[11]", "result": "0.99 (inactive)"}, {"measurement": "normalised cell number", "setting": "[11]; [20]", "result": 1.32}, {"measurement": "normalised cell number", "setting": "[11]; [21]", "result": 1.3}, {"measurement": "fold change", "setting": "[12]; [22]", "result": "0.896 (inactive)"}, {"measurement": "fold change", "setting": "[12]; [23]", "result": 0.917}, {"measurement": "cell count", "setting": "[12]; [24]", "result": 7900}, {"measurement": "cell count", "setting": "[12]; [25]", "result": 8810}, {"measurement": "z-score", "setting": "[19]; [26]", "result": "-0.162 (inactive)"}, {"measurement": "z-score", "setting": "[19]; [27]", "result": -1.4}, {"measurement": "luciferase signal", "setting": "[14]", "result": "16 AU (inactive)"}]}
